Source: PubChem BioAssay
USP30 inh = blocks human USP30 ubiquitin-rhodamine cleavage; 47,000 compounds, 5.3% hits; purified USP30, Ub-rhodamine cleavage fluorescence; inhibition, % at 25 µM; AID 1645860; Q70CQ3
USP10 inh = blocks human USP10 ubiquitin-rhodamine cleavage | Q14694 | inhibition, % at 20 µM | purified USP10, Ub-rhodamine fluorescence, 60 min | 47,000 compounds, 1.1% hits
USP28 block = human USP28 deubiquitinase inhibition. Q96RU2. purified USP28, Ub-rhodamine cleavage fluorescence, 30 min. inhibition, % at 25 µM. 47,000 compounds, 3% hits. AID 1645857
USP17 block = human USP17-like deubiquitinase inhibition | A8MUK1 | purified USP17, Ub-rhodamine cleavage fluorescence, 3 h | inhibition, % at 50 µM | 47,000 compounds, 6.5% hits
Target sequence (A8MUK1 whole entry, looked up): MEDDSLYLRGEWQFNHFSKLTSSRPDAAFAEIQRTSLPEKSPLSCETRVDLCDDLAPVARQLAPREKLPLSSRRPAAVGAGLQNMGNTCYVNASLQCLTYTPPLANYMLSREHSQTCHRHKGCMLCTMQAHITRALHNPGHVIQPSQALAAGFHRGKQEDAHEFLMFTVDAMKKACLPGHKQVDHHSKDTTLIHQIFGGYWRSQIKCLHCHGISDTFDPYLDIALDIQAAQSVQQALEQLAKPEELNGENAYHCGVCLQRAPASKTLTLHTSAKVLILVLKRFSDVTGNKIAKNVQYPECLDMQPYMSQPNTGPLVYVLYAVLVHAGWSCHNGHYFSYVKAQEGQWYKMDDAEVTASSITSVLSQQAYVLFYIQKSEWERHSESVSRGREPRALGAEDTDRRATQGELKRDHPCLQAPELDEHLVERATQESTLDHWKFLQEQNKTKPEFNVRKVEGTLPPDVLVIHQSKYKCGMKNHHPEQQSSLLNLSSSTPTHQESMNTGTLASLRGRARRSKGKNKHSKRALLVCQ
USP8 block = blocks human USP8 ubiquitin-rhodamine cleavage | P40818 | purified USP8, Ub-rhodamine cleavage fluorescence, 30 min | inhibition, % at 20 µM | 47,000 compounds, 4.2% hits | AID 1645853
An asterisk follows results filed as active. In the library only some 14% were active in any assay of this set; here they are far more common. No stated cut-off is given here; in the data, active means inhibition above about 30%; inactive means the rest.

Results for Fc1ccc(N/C=C/c2ncc(C(F)(F)F)cc2Cl)cc1 ?
USP30 inh: -79.5; USP10 inh: -10.6; USP28 block: -10.3; USP17 block: 20.1; USP8 block: 71.8*

How did COc1ccc(S(=O)(=O)NC2CC(=O)N(c3ccc(F)cc3)C2)cc1 (centres undefined) do in these assays?
USP30 inh: 15.0; USP10 inh: 2.9; USP28 block: 12.1; USP17 block: 5.5; USP8 block: 12.0

What do the screens show for `COc1cc2[nH]c(=O)n(Cc3ccc(C(=O)NCCCN4CCN(c5ccccc5F)CC4)cc3)c(=O)c2cc1OC`?
USP30 inh: 23.5; USP10 inh: -4.5; USP28 block: 3.0; USP17 block: 3.5; USP8 block: 8.3

Results for O=C(NCCc1ccccc1)c1cn2cc(Cl)ccc2n1 ?
USP30 inh: 0.0; USP10 inh: 1.4; USP28 block: 3.8; USP17 block: -0.5; USP8 block: -0.1

Results for Cc1ccc(NC(=O)COc2coc(CN3CCc4ccccc4C3)cc2=O)c(C)c1 ?
USP30 inh: -29.1; USP10 inh: -3.2; USP28 block: -19.4; USP8 block: -16.9

What do the screens show for `COc1ccc2[nH]c3c(c2c1)CCN1C(=O)N([C@@H](C)C(=O)NCCc2ccc(OC)c(OC)c2)C(=O)[C@]31C`?
USP30 inh: -62.0; USP10 inh: -2.6; USP28 block: -30.0; USP17 block: -28.9; USP8 block: -32.8

Results for CC(C)(C)OC(=O)N1CC(=O)N(CCCc2ccccc2)CC(O)C1 (centres undefined) ?
USP30 inh: -2.3; USP10 inh: 0.0; USP28 block: -3.8; USP17 block: 0.0; USP8 block: 1.3

How did NS(=O)(=O)c1ccc(CCNC(=O)C2CCN(c3nc4ccccc4[nH]3)CC2)cc1 do in these assays?
USP30 inh: 12.5; USP10 inh: -2.8; USP28 block: 0.0; USP17 block: 5.2; USP8 block: -5.4

What do the screens show for `Cn1c(=O)c2c(nc(CN3CCN(Cc4ccccc4)CC3)n2CCN2CCOCC2)n(C)c1=O`?
USP30 inh: -0.4; USP10 inh: 1.0; USP28 block: -3.6; USP17 block: -2.1; USP8 block: -6.1

Results for CC(C)C[C@H](NC(=O)c1ccc2nc(-n3cccc3)sc2c1)C(=O)NCc1ccco1 ?
USP30 inh: -158.7; USP10 inh: 13.5; USP28 block: -21.0; USP17 block: -16.9; USP8 block: 53.4*

Results for O=C(NCc1ccncc1)C1CC(=O)N(c2ccccc2)C1 (centres undefined) ?
USP30 inh: -28.8; USP10 inh: 0.5; USP28 block: -4.4; USP17 block: -0.1; USP8 block: 2.6

Results for O=C(NCc1ccccc1)Nc1cccc2ccccc12 ?
USP30 inh: -4.6; USP10 inh: 10.2; USP28 block: 19.1; USP17 block: 83.6*; USP8 block: 94.7*

What do the screens show for `O=C(Nc1cccn(Cc2c(Cl)cccc2Cl)c1=O)c1ccccc1[N+](=O)[O-]`?
USP30 inh: 46.3*; USP10 inh: 5.5; USP28 block: 80.8*; USP17 block: 8.7; USP8 block: -48.5

What do the screens show for `COC(=O)c1ccc(COC(=O)c2cc(C)nc3ccccc23)cc1`?
USP30 inh: -9.6; USP10 inh: -0.6; USP28 block: -5.0; USP17 block: -2.0; USP8 block: -0.6

Results for O=C(c1cc2cn(C3CC3)cc2s1)N1CCCN(c2ncccn2)CC1 ?
USP30 inh: -77.9; USP10 inh: -4.2; USP28 block: -16.9; USP17 block: 27.7; USP8 block: 82.9*

How did CC(=O)Nc1ccc(NC(=O)C2(c3ccc(Cl)cc3)CCC2)cc1 do in these assays?
USP30 inh: 15.8; USP10 inh: 0.8; USP28 block: -1.1; USP17 block: 45.1*; USP8 block: -0.7

How did O=C1/C(=C/c2ccc(F)cc2)Cc2ccccc21 do in these assays?
USP30 inh: 18.4; USP10 inh: 9.8; USP28 block: 2.8; USP17 block: 2.5; USP8 block: 6.2

How did COc1ccc([C@@H]2CN(S(=O)(=O)c3cc(C)ccc3OC)C[C@H]2c2ccn[nH]2)cc1 do in these assays?
USP30 inh: -5.5; USP10 inh: 3.6; USP28 block: 3.6; USP17 block: 3.6; USP8 block: -0.1

What do the screens show for `Nc1ccc([N+](=O)[O-])cc1NC(=O)CSc1ccc2ccccc2c1`?
USP30 inh: -22.7; USP10 inh: 8.2; USP28 block: 1.9; USP17 block: -14.6; USP8 block: 41.3*

How did O=C1NC(=O)/C(=C/c2ccc(OC(=O)c3ccc(Cl)cc3Cl)cc2)N1 do in these assays?
USP30 inh: 62.0*; USP10 inh: 44.6*; USP28 block: 31.1*; USP17 block: 38.0*; USP8 block: 94.3*

What do the screens show for `Cc1nc(SCC(=O)Nc2ccc(S(N)(=O)=O)cc2)c2cnn(-c3ccccc3)c2n1`?
USP30 inh: -73.0; USP10 inh: 41.4*; USP28 block: -34.0; USP17 block: -29.3; USP8 block: -22.0

Results for CC(=O)Nc1ccc(NC(=O)CC2N=C(N3CCN(c4ccccc4)CC3)NC2=O)cc1 (centres undefined) ?
USP30 inh: -15.2; USP10 inh: -0.2; USP28 block: -49.0; USP17 block: -16.1; USP8 block: -5.9

What do the screens show for `COc1ccc(NC(=O)Cn2c(=O)n(-c3ccc(CC(=O)NCc4ccco4)cc3)c(=O)c3ccccc32)cc1Cl`?
USP30 inh: -0.9; USP10 inh: 60.6*; USP28 block: -9.2; USP17 block: 11.9; USP8 block: 74.5*

Results for CC(Oc1ccc(C(C)C)cc1)C(=O)Nc1nonc1-c1ccccc1 (centres undefined) ?
USP30 inh: -0.7; USP10 inh: 12.6; USP28 block: 0.9; USP17 block: -2.4; USP8 block: 8.7

How did COC(=O)c1c(C(=O)OC)c(-c2ccccc2)n(C)c1-c1ccccc1 do in these assays?
USP30 inh: 20.6; USP10 inh: 3.3; USP28 block: 26.6; USP17 block: 19.0; USP8 block: 8.2

Results for CCN1C(SCC(=O)Nc2ccccc2Cl)=NS(=O)(=O)c2ccccc21 ?
USP30 inh: 8.2; USP10 inh: 0.1; USP28 block: -1.8; USP17 block: -32.3; USP8 block: -130.8

How did O=C(CC1C=CCC1)N1CCC(c2ccc(Nc3ccc(F)cn3)cn2)CC1 (centres undefined) do in these assays?
USP30 inh: -49.6; USP10 inh: -2.1; USP28 block: -7.4; USP17 block: 32.2*; USP8 block: 8.0

What do the screens show for `N#Cc1ccc(CC2(Cc3ccc(C#N)cc3)C(=O)N(Cc3ccccn3)C(=O)c3ccccc32)cc1`?
USP30 inh: 44.5*; USP10 inh: 8.2; USP28 block: 20.1; USP17 block: 15.8; USP8 block: 15.7

What do the screens show for `CCC(C)C1NC(=O)C(N)Cc2ccc(OC)c(c2)-c2cc3cc(c2O)Oc2ccc(cc2)CC(C(=O)O)NC(=O)C(C3)NC1=O` (centres undefined)?
USP30 inh: -38.7; USP10 inh: -9.4; USP28 block: -6.7; USP17 block: -10.3; USP8 block: -28.8

Results for O=C(NNS(=O)(=O)c1ccc(F)cc1)C1CCN(S(=O)(=O)c2ccccc2)CC1 ?
USP30 inh: 16.7; USP10 inh: 1.3; USP28 block: 31.0*; USP17 block: 7.3; USP8 block: 7.1

Results for Oc1sc(C=Nc2cc(Cl)ccc2Cl)c2ccccc12 ?
USP30 inh: -57.7; USP10 inh: -9.6; USP28 block: -0.2; USP17 block: 54.2*; USP8 block: 46.8*
